Measured values: PubChem BioAssay (NCATS)
Inconclusive results are not listed. The source made the active and inactive calls. Calls come from the whole dose curve; as a rule, active = well fitted curve in the direction sought with a large enough effect; inconclusive = small, poorly fitted or top-dose-only effect, or another doubt; inactive = no such curve, though single readings can be large or run the other way.

Assay: Cytometric Cell-Based qHTS for Inhibitors of the mTORC1 Signaling Pathway in MEF (Tsc2-/-, p53-/-) Cells (AID 2660);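 note: Tsc2 and p53 null MEFs carrying empty vector with compound for 24 h; percent of cells above a phospho-rpS6 to PI ratio cutoff in each well; plate controls were DMSO for no effect and rapamycin for full effect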
Conditions: mTORC1 pathway cytometry; series mostly up to 38.3 µM; activity change, negative = inhibition: at the top concentration
In short: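 Cells are plated, treated with compound for 24 hrs at 37 degree Celsius, then fixed, blocked and immunostained for phospho-rpS6 Ser235/236. Propidium iodide counterstain follows. Per-well % positive cells is derived from the PI-normalized phospho-S6 signal.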

| SMILES | activity change, negative = inhibition |
| --- | --- |
| N[C@@H](Cc1c[nH]c2ccc(O)cc12)C(=O)O | 8.18% (inactive) |
| CCOC(=O)Nc1ccc(NCc2ccc(F)cc2)nc1N | -0.129% (inactive) |
| COc1cc2nc(N3CCN(C(=O)c4ccco4)CC3)nc(N)c2cc1OC | -23.7% (inactive) |
| CN1CCC(=C2c3ccccc3C=Cc3ccccc32)CC1 | -5.1% (inactive) |
| Nc1c2c(nc3ccccc13)CCCC2 | 0.745% (inactive) |
| O=C1c2c(O)ccc(O)c2C(=O)c2c(NCCNCCO)ccc(NCCNCCO)c21 | -21% (inactive) |
| CCC1(C)CC(=O)NC1=O (configuration not stated) | 0.383% (inactive) |
| CC(C)NCC(O)COc1ccc(CCOCC2CC2)cc1 (configuration not stated) | 10.9% (inactive) |
| CN(C)c1nc(N(C)C)nc(N(C)C)n1 | 3.95% (inactive) |
| NCCS(=O)(=O)O | -3.37% (inactive) |
| CN(C)CCC=C1c2ccccc2C=Cc2ccccc21 | 2.54% (inactive) |
| Cn1c(=O)c2c(ncn2C)n(C)c1=O | -3.43% (inactive) |
| CCC1(c2ccccc2)C(=O)NCNC1=O | -3.08% (inactive) |
| COc1ccc2[nH]cc(CCNC(C)=O)c2c1 | 4.75% (inactive) |
| CCCNCC(O)COc1ccccc1C(=O)CCc1ccccc1 (configuration not stated) | -22.4% (inactive) |
| CN1CCC(=C2c3ccccc3CC(=O)c3sccc32)CC1 | 4.82% (inactive) |
| O=C(c1ccc(F)cc1)C1CCN(CCn2c(=O)[nH]c3ccccc3c2=O)CC1 | 3.89% (inactive) |
| CC[N+](CC)(CC)CCOc1cccc(OCC[N+](CC)(CC)CC)c1OCC[N+](CC)(CC)CC | 5.2% (inactive) |
| O=C1N(c2ccccc2)c2ccccc2C1(Cc1ccncc1)Cc1ccncc1 | 4.68% (inactive) |
| NC(=O)OCC(COC(N)=O)c1ccccc1 | 4.5% (inactive) |
| Nc1nc2c(ncn2COC(CO)CO)c(=O)[nH]1 | 9.7% (inactive) |
| CC(CCc1ccc(O)cc1)NCCc1ccc(O)c(O)c1 (configuration not stated) | -22.2% (inactive) |
